“And” between values parts separate entries of the source, which are not always exact repeats. Equal entries are not always repeated. Compounds without any hit were thinned out: in the full panel of roughly 83,000, 20% have a hit.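 Testing used 96-well plates and a 48-hour single-concentration exposure. Example: -40 means 40% of the starting cells died.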 Values without a mark were called inactive. The source made the active and inactive calls.
System: HL-60(TB) leukemia
Assay: NCI-60 one-dose screen, 48 h (100 = growth as untreated, 0 = no growth, -100 = all killed)
Details: 10 µM
Method: Growth inhibition of the HL-60(TB) human tumor cell line is measured as a screen for anti-cancer activity. Cells are grown in 96 well plates and exposed to the test compound for 48 hours. Compounds are tested at a single concentration, which is 10^-5 M for most compounds. The reported endpoint is percent growth (GI% or GIPRCNT), where numbers from 0 - 100% represent growth inhibition, and numbers from -100% - 0 represent cell death. For example, a value of 40 represents 60% growth inhibition. A value of 0 means no net growth occurred over the course of the experiment. A value of -40 indicates 40% of cells at the beginning of the experiment died by the end of the experiment. A value of -100 means all cells are dead at the end of the experiment.
NCI-60 Human Tumor Cell Lines Screen was performed using the standard one-dose NCI protocol, which is described in more detail at https://dtp.cancer.gov/discovery_development/nci-60/default.htm.
Compounds with GIPRCNT values below 10 were considered active. Activity score was based on GIPRCNT using the following formula: […]
Score is 0 for GIPRCNT values of 100 or above, 50 for GIPRCNT values of 0, and 100 for GIPRCNT values of -100.

Compound	growth
S=C(SSC(=S)N1CCCCC1)N1CCCCC1	86.4%

Same assay, conditions: 10 µM unless noted

Compound	growth
COc1ccccc1/C=C(/C)[N+](=O)[O-]	30.7% and 92.7%
CCCCCCCCCCCC1CCCC(C)N1 (configuration not stated)	-45.8% (active)
CC[n+]1c(-c2ccccc2)c2cc(N)ccc2c2ccc(N)cc21	23.7%
C[C@]12CC[C@H](O)CC1=CC[C@@H]1[C@@H]2CC[C@]2(C)C(=O)CC[C@@H]12	85%
COc1ccc(OC)c(/C=C/[N+](=O)[O-])c1	1.04% (active)
Cc1cc(N=Nc2ccccc2C)ccc1N	8.96% (active)
CCC1(O)CC(OC2CC(N(C)C)C(OC3CC4OC5CC(=O)C(C)OC5OC4C(C)O3)C(C)O2)c2c(cc3c(c2O)C(=O)c2c(O)ccc(O)c2C3=O)C1C(=O)OC (configuration not stated)	-41.6% (active)
Cc1ccc(C(=O)OC(C(=O)O)C(OC(=O)c2ccc(C)cc2)C(=O)O)cc1 (configuration not stated) (tested in a mixture with another compound)	23.5%
CC[C@](O)(C(=O)O)c1cc2n(c(=O)c1CO)Cc1cc3ccccc3nc1-2	-44.6% (active)
O=C(O)c1ccccc1.[Ag]	113%
NCCc1ccc(OCc2ccccc2)c(OCc2ccccc2)c1	51.4%
c1ccc2c(c1)[nH]c1c2cc[n+]2cc3c(cc12)CCCC3	13.5%
CC1=C2C(=O)[C@H]3[C@@H](CC=C4C[C@@H](O)CC[C@@]43C)[C@@H]2CC[C@]12O[C@@H]1C[C@H](C)CN[C@H]1[C@H]2C	115%
CC[C@@]1(O)C[C@H](OC2CC(N(C)C)C(O)C(C)O2)c2c(O)c3c(c(O)c2[C@H]1OC1CC(N(C)C)C(O)C(C)O1)C(=O)c1cccc(O)c1C3=O (some centres not stated)	-34.3% (active)
COC1CC(CC2CCC(C)C(C(C)C(=O)O)O2)OC2(OC(C)(C3CCC(C)(C4OC(C5OC(O)(CO)C(C)CC5C)CC4C)O3)CC2C)C1C (configuration not stated)	-56% (active)
CCC(=O)OC1CCn2c1nc1c2C(=O)C(C)=C(N2CC2)C1=O (configuration not stated)	10.4%
CC[C@@]1(O)C[C@H](OC2CC(N(C)C)C(OC3CC(O)C(OC4CCC(=O)C(C)O4)C(C)O3)C(C)O2)c2c(cc3c(c2O)C(=O)c2c(O)ccc(O)c2C3=O)[C@H]1C(=O)OC (some centres not stated)	-9.74% (active)
CC(=O)O[C@H]1C[C@@H]2OC3C=C(C)CCC3(C)[C@@]1(C)[C@@]21CO1 (some centres not stated)	-42% (active)
O=C1c2ccccc2C(=O)C(Cl)C1Cl (configuration not stated)	-24.2% (active)
Oc1cc[c]([Hg][Cl])cc1	102%
CO[C@H](/C(C)=C/C=C/C(C)=C/c1coc(C)n1)[C@H](C)[C@H]1C[C@@H](O)[C@@]2(C)O[C@H]2/C=C/[C@@H](C)[C@@H]2C[C@@H](CC(=O)O2)C[C@H]2O[C@@H]2C(=O)O1	-36.9% (active)
Cc1c(N)nc([C@H](CC(N)=O)NC[C@H](N)C(N)=O)nc1C(=O)N[C@H](C(=O)N[C@H](C)[C@@H](O)[C@H](C)C(=O)N[C@H](C(=O)NCCc1nc(-c2nc(C(=O)NCCC[S+](C)C)cs2)cs1)[C@@H](C)O)C(OC1OC(CO)C(O)C(O)C1OC1OC(CO)C(O)C(OC(N)=O)C1O)c1cnc[nH]1 (some centres not stated)	81.8% [2.5 µM]
COC1=C(C)C(=O)C2=C(C1=O)C(CO)N1C(C#N)C3CC4C(C1C2N1CCOC41)N3C (configuration not stated)	-33.9% (active)
CC1=C(CO)C2=C(C)C3(CC3)[C@@](C)(O)C(=O)C2=C1	-32.9% (active)
C[C@H]1CCC/C=C/[C@@H]2C[C@H](O)C[C@H]2[C@H](O)/C=C/C(=O)O1	-22.5% (active)
CN1CCN(c2ccc([N+](=O)[O-])c3no[n+]([O-])c23)CC1	-42.4% (active)
Oc1ccc(Cl)cc1Sc1cc(Cl)ccc1O	81.8%
CCOC(=O)C(NC(=O)C(Cc1ccc(N(CCCl)CCCl)cc1)NC(C)=O)C(C)C (configuration not stated)	44.9%
Oc1cccc2cccnc12	98.8% and 114% and 78.2%
COc1cccc2c1cc([N+](=O)[O-])c1c(C(=O)O)cc3c(c12)OCO3	41.6% and 79.4%

Same assay, conditions: 100 µM

Compound	growth
S=C(SSC(=S)N1CCCCC1)N1CCCCC1	14.7%

From PubChem BioAssay (NCI)
